In ChEMBL document CHEMBL1157539, “Thousands of chemical starting points for antimalarial lead identification” (Nature, 2010):

Columns and labels:
Assay type in all cases: functional
Plasmodium falciparum [1] = assay: GSK_TCMDC: Inhibition of Plasmodium falciparum 3D7 in whole red blood cells, using parasite LDH activity as an index of growth. Test compounds present at 2uM
Plasmodium falciparum [2] = assay: GSK_TCMDC: Inhibition of Plasmodium falciparum Dd2 in whole red blood cells, using parasite LDH activity as an index of growth. Test compounds present at 2uM
HepG2 = assay: GSK_TCMDC: Percent inhibition of human HepG2 cell line. Test compounds present at 10uM.

Row | Structure (SMILES) | Inhibition (Plasmodium falciparum [1]) [%] | Inhibition (Plasmodium falciparum [2]) [%] | Inhibition (HepG2) [%]
1 | Cl.O=C(/C=C/c1ccc(Cl)c(Cl)c1)N1CCC(CN2CCC(c3c[nH]c4ncccc34)CC2)CC1 | 84 | 20 | 38
2 | Oc1ccccc1CN1CCC2(CCCN(Cc3ccccc3F)C2)C1 (centres undefined) | 98 | 83 | 13
3 | COc1ccc2ncc(C#N)c(CCN3CCC(NCc4ccc5c(n4)NC(=O)CS5)CC3)c2n1.Cl | 89 | 17 | 9
4 | O=C(O)C(F)(F)F.OCC1CCN(Cc2ccc(-c3cccc(-c4nc5cc(C(F)(F)F)ccc5[nH]4)c3)cc2)CC1 | 99 | 73 | 19
5 | COc1ccc2nccc([C@@H](O)CN3CCC(NC(=O)C(=Cc4ccc(Cl)cc4Cl)c4ccc(-c5ccccc5)cc4)CC3)c2c1 | 100 | 98 | 1
6 | Cc1cccc(N2C(N)=NC(N)=NC2(C)C)c1C.Cl | 90 | 0 | 0
7 | O=C(NC1CCCCC1)N(Cc1ccc(-c2ccc(CNCc3ccc4c(c3)OCO4)cc2)cc1)C1CCN(Cc2ccccc2)CC1.O=C(O)C(F)(F)F | 100 | 72 | 28
8 | CCn1c(-c2nonc2N)nc2cnc(Oc3cccc(NC(=O)c4ccc(OCCN5CCCCC5)cc4)c3)cc21 | 98 | 7 | 16
9 | CN(C)CCNCc1cccc(-c2ccc3c(Nc4ccc(Oc5ccccc5)cc4)ccnc3c2)c1 | 100 | 99 | 31
10 | CN1CCC(N2CCN(Cc3ccc(-c4ccc(-c5nc6ccccc6[nH]5)s4)cc3)CC2)CC1.O=C(O)C(F)(F)F | 100 | 100 | 62
11 | Fc1ccc2nc(Nc3nc(-c4ccccn4)cs3)sc2c1 | 100 | 100 | 42
12 | Fc1ccc2[nH]c(-c3cccc(-c4ccc(CNCCN5CCNCC5)cc4)c3)nc2c1.O=C(O)C(F)(F)F | 90 | 0 | 9
13 | COc1ccc2nccc([C@@H](O)CN3CCC(NCc4[nH]c5ccccc5c4F)CC3)c2c1.O=C(O)C(=O)O | 100 | 61 | 19
14 | Cc1cccc2nc(-c3cccc(-c4ccc(NC(=O)NCc5cccc(F)c5)cc4)c3)[nH]c12 | 100 | 83 | 40
15 | CCc1ccccc1N1CCN(CCCCNC(=O)c2ccc(NC(=O)c3ccc(Cl)cc3)cc2)CC1 | 96 | 4 | 21
16 | COc1ccc(NC(=O)Nc2ccc(-c3ccccc3)cc2Cl)cc1N1CCN(C)CC1 | 90 | 30 | 40
17 | FC(F)(F)c1ccc2[nH]c(-c3ccc(-c4ccc(CN5CCN(c6ccncc6)CC5)cc4)s3)nc2c1.O=C(O)C(F)(F)F | 100 | 50 | 97
18 | CCCC(CC)n1ccc2c3c(N)nc(N)nc3ccc21.CS(=O)(=O)O (centres undefined) | 94 | 97 | 67
19 | CC1CC1C(=O)NC1CCN(CC2(c3ccccc3)CCCCC2)CC1 (centres undefined) | 97 | 95 | 0

Row | Structure (SMILES) | Inhibition (Plasmodium falciparum [1]) [%] | Inhibition (Plasmodium falciparum [2]) [%] | Inhibition (HepG2) [%]
20 | CN(C)CCNC(=O)c1ccc2c(c1)ncn2-c1cc(OCc2ccccc2C(F)(F)F)c(C(N)=O)s1.CN(C)CCNC(=O)c1ccc2ncn(-c3cc(OCc4ccccc4C(F)(F)F)c(C(N)=O)s3)c2c1 | 90 | 8 | 0
21 | COc1ccc(Cn2c(Nc3cccc(C(F)(F)F)c3)nc3cc(C(=O)NCCCN(C)C)ccc32)cc1Cl | 90 | 3 | 15
22 | Cc1ccccc1C1CCN(C2CCC(NC(=O)c3cc(-c4ccc(Cl)cc4)cs3)CC2)CC1 (centres undefined) | 100 | 100 | 99
23 | CN(CC(=O)Nc1cc(C(F)(F)F)ccc1-n1cncn1)Cc1nc2ccccc2s1 | 87 | 64 | 3
24 | CCCCCCNC(=O)C1Cc2c([nH]c3ccc(Br)cc23)C2(CCN(CCc3ccccc3)CC2)N1 (centres undefined) | 100 | 94 | 36
25 | COc1cc2c(OC)cccc2cc1CNCCCCCCNCc1cc2cccc(OC)c2cc1OC.CS(=O)(=O)O | 95 | 7 | 59
26 | CC(Cc1ccc(OCCN2CCN(c3cccc(C(F)(F)F)c3)CC2)cc1)NCC(O)c1cccc(C(F)(F)F)c1.Cl (centres undefined) | 97 | 91 | 11
27 | Cn1cncc1CCN(Cc1ccc(-c2ccc(C(F)(F)F)cc2)cc1)C(=O)Cn1c(CCc2cccc(F)c2F)cc(=O)c2cccnc21 | 100 | 97 | 44
28 | CCOC(=O)NC1=NC(=N)N(OCc2ccc(Cl)c(Cl)c2)C(C)(C)N1 | 96 | 90 | 66
29 | CCN(c1ccccc1)S(=O)(=O)c1ccc(NC(=O)c2cc(-c3cc(C)ccc3O)n[nH]2)cc1 | 99 | 55 | 49
30 | CN(C)CCN(C)Cc1ccc(-c2cccc(-c3nc4ccccc4[nH]3)c2)cc1.O=C(O)C(F)(F)F | 100 | 78 | 46
31 | CCCCN(CCCC)/C(=N/C(=N)NCc1ccc(Cl)c(Cl)c1)NCCCCCCN/C(=N\C(=N)NCc1ccc(Cl)c(Cl)c1)N(CCCC)CCCC | 100 | 96 | 9
32 | CC(C)c1ccc(NC(=O)N[C@H]2CCN(CCCCCNC(=O)/C=C/c3ccc(Cl)c(Cl)c3)C2)cc1 | 100 | 14 | 56
33 | CCCCCCC1(C)N=C(N)N=C(N)C1c1ccc(Cl)c(Cl)c1.Cl (centres undefined) | 94 | 43 | 18
34 | CCCNCc1ccc(-c2ccc(CN(CCOC)C(=O)c3cscn3)cc2)nc1.O=C(O)C(F)(F)F | 99 | 16 | 13
35 | CN(C)c1ccc(-c2csc(C(=O)NCC3CCN(Cc4ccc(C(C)(C)C)cc4)C3)c2)cc1.O=C(O)C(F)(F)F (centres undefined) | 97 | 64 | 29
36 | Cc1nc2nc(N)nc(N)c2c(C)c1Cc1cccc(C(F)(F)F)c1.Cl | 89 | 23 | 65
37 | CCN(CC)CCCC(C)Nc1c(-c2ccc(C)cc2)cnc2ccccc12 (centres undefined) | 85 | 65 | 8
38 | O=C(Nc1cccc(-c2ccc(-c3nc4cc(F)ccc4[nH]3)cc2)c1)Nc1ccc(F)c(F)c1F | 98 | 98 | 53
